Source: PubChem (National Center for Advancing Translational Sciences (NCATS))
The list is not random: actives were taken first. Their share in the collection is about 7.4%.
SMN2 splice enh – qHTS Assay for Enhancers of SMN2 Splice Variant Expression. hit rate 2.8% among 210,000. Potency, µM (highest dose often 46.1 µM), most hits filed as activators. AID 1458, 2008. HEK293 SMN2-luciferase splicing reporter, luminescence, 30-36 h; also: nearly all actives have a fitted effect of over 55% in size
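qHTS luciferase splicing reporter: luminescence rises when SMN2 exon 7 is included in transfected HEK293 cells. Compound exposure lasted 30-36 h at 37C, with 4.5 mM final sodium butyrate as control, followed by a ONE-Glo read.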
NPC1 prom act – qHTS Assay for NPC1 Promoter Activators; Huh7 NPC1 promoter luciferase reporter, 24 h; Potency, µM (doses to about 9.22 µM), usual class: activators; hit rate 2.4% among 320,000; AID 485313, 2010; also: nearly all actives have a fitted effect of over 60% in size
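Huh7 reporter cells (NPC1 promoter driving luciferase) are dosed with compound for 24 h at 37 °C, 5% CO2; luciferase detection reagent is then added and luminescence measured after 10 min at ambient temperature.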
KinaseGlo FLuc – Counterscreen for Luciferase (Kinase-Glo TM) Inhibition; Luciferin 4-monooxygenase (Photuris pensylvanica), Q27757; Kinase-Glo luciferase, ATP luminescence, 8 min; Potency, µM (highest dose often 38.3 µM), hits mostly inhibitors; hit rate 0.28% among 200,000; also: nearly all actives have a fitted effect of over 60% in size
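Kinase-Glo luciferase light output from ATP and luciferin was measured with 10 uM ATP, within the enzyme's linear range. Buffer: 50 mM imidazole pH 7.2, 50 mM KCl, 7 mM MgCl2, 0.01% Tween 20, 0.05% BSA; luminescence read after 8 min at ambient temperature.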
ELG1 genotox – qHTS screen for small molecules that induce genotoxicity in human embryonic kidney (HEK293T) cells expressing luciferase-tagged ELG1. HEK293T ELG1-luciferase reporter, luminescence, 16 h. Potency, µM (titrated, usually from 46 µM), actives largely listed as activators. hit rate 1.3% among 330,000; also: nearly all actives have a fitted effect of over 60% in size
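Screening used a luciferase reporter fused to human ELG1 in HEK293T cells. Luminescence was read on a CCD plate imager after 16 hr exposure and 30 min ONE-Glo incubation.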
Rab9 prom act – qHTS Assay for Rab9 Promoter Activators; Huh7 Rab9 promoter-luciferase reporter, luminescence, 24 h; Potency, µM (highest dose often 9.22 µM), most hits filed as activators; hit rate 2.8% among 320,000; also: nearly all actives have a fitted effect of over 60% in size
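Huh7 cells stably carrying Rab9 promoter–luciferase reporter, plated 1500 cells/well, compound added after 2 h and incubated 24 h at 37 °C; luciferase luminescence then read after 10 min with detection reagent.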
FLuc counter – qHTS profiling assay for firefly luciferase inhibitor/activator using purifed enzyme and Km concentrations of substrates (counterscreen for miR-21 project); Luciferin 4-monooxygenase (Photinus pyralis), P08659; purified FLuc, Km substrates, luminescence inhibition; Potency, µM (doses to about 57.5 µM), usual class: inhibitors; hit rate 6.9% among 360,000; AID 588342, 2011; also: nearly all actives have a fitted effect of over 55% in size
Target sequence (P08659 whole entry, looked up): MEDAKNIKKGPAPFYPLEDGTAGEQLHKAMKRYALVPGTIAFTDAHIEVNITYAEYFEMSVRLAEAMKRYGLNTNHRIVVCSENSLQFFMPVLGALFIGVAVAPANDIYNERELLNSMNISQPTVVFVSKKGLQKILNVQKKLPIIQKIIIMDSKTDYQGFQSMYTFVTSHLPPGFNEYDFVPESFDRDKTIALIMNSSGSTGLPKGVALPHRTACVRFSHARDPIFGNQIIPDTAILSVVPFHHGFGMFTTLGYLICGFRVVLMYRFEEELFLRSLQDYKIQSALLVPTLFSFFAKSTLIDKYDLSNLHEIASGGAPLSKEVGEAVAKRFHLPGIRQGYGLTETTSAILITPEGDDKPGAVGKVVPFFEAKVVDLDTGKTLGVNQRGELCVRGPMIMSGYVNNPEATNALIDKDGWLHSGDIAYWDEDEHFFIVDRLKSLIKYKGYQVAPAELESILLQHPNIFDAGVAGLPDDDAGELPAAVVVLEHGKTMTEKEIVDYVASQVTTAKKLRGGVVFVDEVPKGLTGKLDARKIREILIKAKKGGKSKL
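Purified P. pyralis luciferase (10nM final) with 10uM D-luciferin and 10uM ATP (Km levels) in 50mM Tris acetate pH 7.5, 10mM Mg acetate, 0.01% Tween-20, 0.05% BSA; qHTS 6-point titration, ~60 µM downward; luminescence read.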
A number is an active result; i = inactive; ? = inconclusive; nt = no result given; [ ] = another dose, or the depositor's remark. Calls follow the shape of the dose curve; as a rule, active = well fitted curve in the direction sought with a large enough effect; inconclusive = small, poorly fitted or top-dose-only effect, or another doubt; inactive = no such curve, though single readings can be large; an effect the other way counts as inactive or inconclusive.

SMILES	SMN2 splice enh	NPC1 prom act	KinaseGlo FLuc	ELG1 genotox	Rab9 prom act	FLuc counter
CC(O)CNc1ncnc2cc(-c3ccc(F)cc3)sc12 (configuration not stated)	nt	?	nt	?	?	11µM
CC(C)c1nc2ccc(NC(=O)C34CC5CC(CC(C5)C3)C4)cc2[nH]1	i	i	i	i	i	15µM
Nc1ccccc1C(=O)N=Nc1[nH]c(N)c2ccccc12	18µM	3.5µM	i	?	2.8µM	3.8µM
Cc1cc(C(=O)N/N=C/c2ccc([N+](=O)[O-])s2)n[nH]1	nt	i	nt	i	i	i
CC(CCc1nc2ccccc2s1)(c1ccc(O)cc1)c1ccc(O)cc1	i[9.22 µM]	nt	i[7.66 µM]	nt	nt	nt
Cn1cnc([N+](=O)[O-])c1[Se]c1nc(N)nc2c1ncn2[C@@H]1O[C@@H](CO)[C@H](O)[C@@H]1O	i[9.22 µM]	nt	i[7.66 µM]	nt	nt	nt
COc1ccc(Cn2ccc3nc(C)c(C(=O)Nc4cc(C)cc(C)c4)cc3c2=O)cc1	nt	nt	nt	nt	nt	i
COc1cc2c(cc1OC)C1O[C@](CCCCN3C(=O)c4ccccc4C3=O)(C2)OC2=C1C(=O)c1ccccc1C2=O	nt	i[1.84 µM]	nt	nt	i[1.84 µM]	i[11.5 µM]
CC(C)C(NC(=O)c1ccco1)C(=O)OCC(=O)c1ccccc1 (configuration not stated)	nt	i	nt	i	i	17µM
Cc1nn2c(C)c(C(=O)NC(C)c3ccccc3)cnc2c1-c1ccc(F)cc1 (configuration not stated)	nt	nt	nt	nt	nt	i
CCCCN1C(=O)C(O)(c2c[nH]c3ccccc23)c2cc(Br)ccc21 (configuration not stated)	i	nt	nt	nt	nt	i
O=C(Cn1c(=O)oc2cc(S(=O)(=O)N3CCCC3)ccc21)Nc1ccc(F)cc1F	i	nt	nt	nt	nt	i
Cc1nn2c(-c3ccncc3)ccnc2c1Cl	i	i	i	i	i	i
O=C(Nc1ccn(Cc2ccc(Cl)cc2)n1)c1ccccc1	13µM	?	i	?	3.5µM	11µM
CC(=O)c1cccc(NC(=O)CC(c2ccc(C)cc2)N2Cc3ccccc3C2=O)c1 (configuration not stated)	nt	nt	nt	nt	nt	i
O=C(C1CCN(S(=O)(=O)c2cccs2)CC1)N1CCCCC1	nt	3.55µM	nt	?	?	4.26µM
CCc1c(C(=O)NNC(=S)NC2CCCCC2)csc1C	1.58µM	i	i	i	i	i
Fc1ccc(-c2cn3cc(Cc4ccccc4)sc3n2)cc1	6.31µM	nt	nt	nt	nt	0.12µM
CCn1c(=O)sc2cc(NC(=O)c3cccc(OC)c3)ccc21	i	nt	nt	nt	nt	?
O=C(c1cc2ccc3cccnc3c2[nH]1)N1CCCCC1	nt	nt	nt	nt	nt	1.2µM
COc1cccc(/C=C/c2ccccn2)c1O	nt	1.3µM	nt	7.3µM	2.8µM	3µM
CCCCCCN	i	nt	nt	nt	nt	nt
CN(C)CN1C(=O)S/C(=C2/C(=O)N(CN(C)C)c3ccccc32)C1=O	i[9.22 µM]	nt	i[7.66 µM]	nt	nt	nt
COc1ccc2c(c1)c1c(c(=O)n(-c3cccc(C)c3)c(=O)n1Cc1cccc(Cl)c1)n2C	nt	nt	nt	nt	nt	i
COc1ccc(-c2cccc(-c3cc(=O)oc4cc(OC)cc(OC)c34)c2)cc1	nt	nt	nt	i	nt	nt
SMILES	SMN2 splice enh	NPC1 prom act	KinaseGlo FLuc	ELG1 genotox	Rab9 prom act	FLuc counter
Cc1c(NC(=O)c2ccco2)cccc1-c1nc2cccnc2s1	i	i	i	i	i	24µM
CCOC(=O)C(C(C)=O)c1c(Br)c(O)c(O)c2c(C(=O)c3ccc(C)cc3)coc12 (configuration not stated)	i	i	i	i	i	19µM
CC(=O)c1cccc(NC(=O)c2csc3c2CCCCC3)c1	i	i	i	i	i	13µM
Cc1ccc(C(=O)Nc2onc3c2CCCC3)cc1	2.5µM	nt	nt	nt	nt	0.3µM
Cc1cc(C)cc(C(=O)Nc2nnc(SCC(=O)NCC3CCCO3)s2)c1 (configuration not stated)	nt	i	nt	i	i	?
N=C(N)SCCN1CCCCC1	i[9.22 µM]	nt	i[7.66 µM]	nt	nt	nt
COc1cc2nc(-c3ccccc3C)oc(=O)c2cc1OC	nt	i	nt	i	i	?
CCOC(=O)c1[nH]cnc1N=Nc1c(O)ccc2ccccc12	i	i	i	?	i	?
COc1ccc(C)cc1NC(=O)Nc1cccc(OCc2cc(=O)n3ccc(C)cc3n2)c1	nt	nt	nt	nt	nt	2.7µM
CN(C)C=NC(=O)c1cc(C(=O)c2ccc(C(C)(C)C)cc2)c[nH]1	3.16µM	1.12µM	i	2.91µM	1.12µM	9.53µM
O=C(CSc1cccc[n+]1[O-])Nc1cc(Cl)ccc1[N+](=O)[O-]	nt	nt	nt	i	nt	nt
Cc1nn(-c2nnc(NCc3ccccc3)nn2)c(C)c1Br	nt	i	i	?	?	21µM
COc1cccc(-c2nnc(SCC(=O)N3CCCCC3)o2)c1	i	nt	nt	nt	nt	?
Cn1cc(CCNC(=O)c2ccc3nc(Cc4ccccc4F)oc3c2)cn1	nt	2.51µM	nt	?	1.58µM	5.36µM
CCc1c(C(=O)NNC(=S)NCCc2ccccc2)csc1C	i	i	i	i	i	i
CCOc1ccc(-c2nc(C#N)c(NC3CC3)o2)cc1	i	i	i	i	?	15µM
O=C(Nc1ccc(NC(=O)c2ccc3c(c2)OCCO3)cc1)c1ccccc1	nt	i	nt	?	i	i
Cc1ccc(-c2cc(C(=O)Nc3nccs3)c3ccccc3n2)c(C)c1	i	i	i	i	i	i
COc1cc(C)ccc1OCC(=O)OCC(=O)c1cc(C)n(CC2CCCO2)c1C (configuration not stated)	nt	i	nt	i	i	?
COc1ccc(CNC(=O)Nc2ccc(C)cc2C)cc1	i	i	i	i	i	i
Cc1nc(N)sc1-c1csc(Nc2ncccn2)n1	5.62µM	?	i	23.1µM	0.562µM	3.01µM
Cc1ccc(C=C2C(=O)c3ccccc3C2=O)o1	i[1.84 µM]	i	11.2µM	i	i	0.477µM
COc1ccc(O)c(/C=C(\C#N)C(=O)Nc2ccccn2)c1	nt	i	nt	i	i	2.4µM
COc1ccc(CCNC(=O)CSc2nnnn2-c2cccc(C(C)=O)c2)cc1OC	i	nt	nt	nt	nt	i
O=C(N/N=C/c1ccoc1)c1ccccc1	nt	i	nt	?	i	27µM
CCOc1cc(/C=N\Nc2ncc(F)c(N3CCOCC3)n2)ccc1Oc1nc(Cl)ncc1F	nt	i	nt	i	i	21µM
